About 2,000 (36%) of roughly 5,500 compounds were called active. Roughly 18% stayed inconclusive and do not appear here. Cut-off read from the data, not from the text of the source: active = normalized growth mostly below about 0.91 (no sharp cut-off); inconclusive = no clear call, values can overlap the other calls; inactive = mostly above about 0.92. This is one part of the list.
Assay: chemical genetic growth profiling, strain panel (AID 1159580);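 note: tested at 20 µM; growth read once vehicle control cultures reached saturation at 30 °C; 1 = growth at the plate median or of vehicle wells; lower values mean less growth of the strain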
Details: growth OD

Measured: normalized growth

O=C(O)c1cc(=O)c2cccc(O)c2[nH]1
inactive: S. cerevisiae deletion strains, locus YJR075W, strain HOC1, hits give low values 0.974 | S. cerevisiae deletion strains, locus YKL009W, strain mrt4, hits give low values 0.965 | S. cerevisiae deletion strains, locus YKL068W, hits give low values 0.976 | S. cerevisiae deletion strains, locus YKL085W, strain MDH1 (second series), hits give low values 0.964 | S. cerevisiae deletion strains, locus YKL085W, strain MDH1, hits give low values 0.964 | S. cerevisiae deletion strains, locus YKL160W, strain elf1, hits give low values 1.05 | S. cerevisiae deletion strains, locus YKL190W, strain CNB1, hits give low values 0.982 | S. cerevisiae deletion strains, locus YKR001C, strain vps1, hits give low values 1 | S. cerevisiae deletion strains, locus YKR026C, strain gcn3, hits give low values 1.01 | S. cerevisiae deletion strains, locus YKR091W, strain srl3, hits give low values 1.01 | S. cerevisiae deletion strains, locus YLL001W, strain dnm1, hits give low values 1.02 | S. cerevisiae deletion strains, locus YLL026W, hits give low values 1.02 | S. cerevisiae deletion strains, locus YLL041C, strain sdh2, hits give low values 1 | S. cerevisiae deletion strains, locus YLR027C, strain aat2, hits give low values 0.996 | S. cerevisiae deletion strains, locus YLR039C, strain RIC1, hits give low values 0.968 | S. cerevisiae deletion strains, locus YLR058C, strain SHM2, hits give low values 0.987 | S. cerevisiae deletion strains, locus YLR102C, strain apc9, hits give low values 0.979 | S. cerevisiae deletion strains, locus YLR113W, strain HOG1, hits give low values 0.99 | S. cerevisiae deletion strains, locus YLR221C, strain rsa3, hits give low values 0.995 | S. cerevisiae deletion strains, locus YLR258W, strain gsy2, hits give low values 1.03 | S. cerevisiae deletion strains, locus YLR262C, strain YPT6 (second series), hits give low values 1.01 | S. cerevisiae deletion strains, locus YLR262C, strain YPT6, hits give low values 0.971 | S. cerevisiae deletion strains, locus YLR268W, strain sec22, hits give low values 0.916 | S. cerevisiae deletion strains, locus YLR320W, strain mms22, hits give low values 1.01 | S. cerevisiae deletion strains, locus YLR330W, strain CHS5, hits give low values 0.991 | S. cerevisiae deletion strains, locus YLR342W, strain FKS1 (second series), hits give low values 1.08 | S. cerevisiae deletion strains, locus YLR342W, strain FKS1, hits give low values 1.02 | S. cerevisiae deletion strains, locus YLR357W, strain rsc2, hits give low values 1.05 | S. cerevisiae deletion strains, locus YLR370C, strain arc18, hits give low values 1.04 | S. cerevisiae deletion strains, locus YLR371W, strain rom2, hits give low values 0.98 | S. cerevisiae deletion strains, locus YLR384C, strain iki3, hits give low values 1.02 | S. cerevisiae deletion strains, locus YLR418C, strain cdc73, hits give low values 1.03 | S. cerevisiae deletion strains, locus YML016C, strain PPZ1, hits give low values 1 | S. cerevisiae deletion strains, locus YML032C, strain rad52, hits give low values 0.961 | S. cerevisiae deletion strains, locus YML120C, strain ndi1, hits give low values 1.01 | S. cerevisiae deletion strains, locus YML124C, strain tub3, hits give low values 0.977 | S. cerevisiae deletion strains, locus YMR058W, strain fet3, hits give low values 1.02 | S. cerevisiae deletion strains, locus YMR078C, strain ctf18, hits give low values 0.991 | S. cerevisiae deletion strains, locus YMR125W, strain sto1, hits give low values 1.02 | S. cerevisiae deletion strains, locus YMR129W, hits give low values 1.02 | S. cerevisiae deletion strains, locus YMR205C, strain PFK2, hits give low values 1.02 | S. cerevisiae deletion strains, locus YMR223W, strain ubp8, hits give low values 1.03 | S. cerevisiae deletion strains, locus YMR231W, strain pep5, hits give low values 1.01 | S. cerevisiae deletion strains, locus YMR263W, strain SAP30, hits give low values 0.975 | S. cerevisiae deletion strains, locus YMR307W, strain GAS1, hits give low values 1.09 | S. cerevisiae deletion strains, locus YNL067W, strain RPL9B, hits give low values 0.967 | S. cerevisiae deletion strains, locus YNL071W, strain lat1, hits give low values 1.02 | S. cerevisiae deletion strains, locus YNL128W, strain TEP1, hits give low values 0.983 | S. cerevisiae deletion strains, locus YNL153C, strain GIM3, hits give low values 0.97 | S. cerevisiae deletion strains, locus YNL183C, strain NPR1, hits give low values 0.917 | S. cerevisiae deletion strains, locus YNL209W, strain ssb2, hits give low values 0.999 | S. cerevisiae deletion strains, locus YNL233W, strain BNI4, hits give low values 0.97 | S. cerevisiae deletion strains, locus YNL248C, strain rpa49, hits give low values 1.03 | S. cerevisiae deletion strains, locus YNL250W, strain rad50, hits give low values 0.967 | S. cerevisiae deletion strains, locus YNL271C, strain bni1, hits give low values 0.976 | S. cerevisiae deletion strains, locus YNL298W, strain CLA4, hits give low values 0.987 | S. cerevisiae deletion strains, locus YNL307C, strain MCK1, hits give low values 0.981 | S. cerevisiae deletion strains, locus YNL322C, strain KRE1 (second series), hits give low values 1.03 | S. cerevisiae deletion strains, locus YNL322C, strain KRE1, hits give low values 0.984 | S. cerevisiae deletion strains, locus YNR049C, strain mso1, hits give low values 1.02 | S. cerevisiae deletion strains, locus YNR052C, strain pop2, hits give low values 1 | S. cerevisiae deletion strains, locus YOL006C, strain TOP1, hits give low values 1.02 | S. cerevisiae deletion strains, locus YOL012C, strain htz1 0.728 | S. cerevisiae deletion strains, locus YOL147C, strain pex11, hits give low values 0.985 | S. cerevisiae deletion strains, locus YOR001W, strain rrp6, hits give low values 0.956 | S. cerevisiae deletion strains, locus YOR061W, strain CKA2, hits give low values 0.992 | S. cerevisiae deletion strains, locus YOR069W, strain VPS5, hits give low values 0.991 | S. cerevisiae deletion strains, locus YOR070C, strain gyp1, hits give low values 1.02 | S. cerevisiae deletion strains, locus YOR080W, strain dia2, hits give low values 1.01 | S. cerevisiae deletion strains, locus YOR083W, strain WHI5, hits give low values 1.05 | S. cerevisiae deletion strains, locus YOR106W, strain vam3, hits give low values 1.03 | S. cerevisiae deletion strains, locus YOR136W, strain idh2, hits give low values 0.99 | S. cerevisiae deletion strains, locus YOR144C, strain elg1, hits give low values 0.99 | S. cerevisiae deletion strains, locus YOR184W, strain ser1, hits give low values 0.972 | S. cerevisiae deletion strains, locus YOR231W, strain MKK1, hits give low values 0.982 | S. cerevisiae deletion strains, locus YOR265W, strain rbl2, hits give low values 1.01 | S. cerevisiae deletion strains, locus YOR270C, strain vph1, hits give low values 0.995 | S. cerevisiae deletion strains, locus YOR290C, strain snf2, hits give low values 1.06 | S. cerevisiae deletion strains, locus YOR316C, strain cot1, hits give low values 0.966 | S. cerevisiae deletion strains, locus YPL051W, strain arl3, hits give low values 1.04 | S. cerevisiae deletion strains, locus YPL055C, strain LGE1, hits give low values 0.951 | S. cerevisiae deletion strains, locus YPL078C, strain atp4, hits give low values 1.04 | S. cerevisiae deletion strains, locus YPL106C, strain sse1, hits give low values 1.03 | S. cerevisiae deletion strains, locus YPL240C, strain hsp82, hits give low values 1.01 | S. cerevisiae deletion strains, locus YPL241C, strain CIN2, hits give low values 0.982 | S. cerevisiae deletion strains, locus YPL256C, strain CLN2, hits give low values 0.965 | S. cerevisiae deletion strains, locus YPR119W, strain clb2, hits give low values 0.987 | S. cerevisiae deletion strains, locus YPR141C, strain kar3, hits give low values 0.97 | S. cerevisiae deletion strains, locus YPR163C, strain tif3, hits give low values 0.989 | S. cerevisiae deletion strains, locus YPR167C, strain met16, hits give low values 0.973 | S. cerevisiae deletion strains, strain wtn01, hits give low values 0.995 | S. cerevisiae strains, strain wild type, hits give low values 1

— PubChem BioAssay AID1159580 (chemical genetic matrix, 2015)
